Test results published in PubChem BioAssay (NCI).
About 83,000 compounds went through this panel and 20% of them were active in at least one assay; those are over-represented in the sample as a whole.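 Growth was measured after 48 h exposure to one concentration of compound in 96-well plates. Values under 10 count as active.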

Columns and labels:
Assay in all cases: NCI-60 one-dose screen, 48 h (100 = growth as untreated, 0 = no growth, -100 = all killed)
Settings in all cases: 10 µM unless noted
[1] = system: DU-145 prostate
[2] = system: K-562 leukemia
[3] = system: MALME-3M melanoma
[4] = system: MDA-MB-231 breast
[5] = system: RXF 393 renal
[6] = system: SF-268 CNS
[7] = system: SF-295 CNS
[8] = system: SF-539 CNS
[9] = system: M14 melanoma
[10] = system: HCT-15 colon
[11] = system: HT29 colon
[12] = system: SNB-75 CNS
[13] = system: SNB-19 CNS
[14] = system: U251 CNS
[15] = system: SK-MEL-5 melanoma
[16] = system: UACC-62 melanoma
[17] = system: SK-MEL-28 melanoma
[18] = system: PC-3 prostate
[19] = system: LOX IMVI melanoma

Measured: growth

COc1cc(C(=O)N2CCN(C(=O)c3ccco3)CC2)c(N)cc1OCc1ccccc1
inactive: [1] 115% | [2] 85.3% | [3] 107% | [4] 101% | [5] 89.9% | [6] 108% | [7] 115% | [8] 98.2% | [9] 102% | [10] 101% | [11] 107% | [12] 96.8% | [13] 103% | [14] 99.1% | [15] 94.9% | [16] 93.8% | [17] 114%

O=C(/C=C/CN1CCOCC1)Nc1cc2c(Nc3ccc(F)c(Cl)c3F)ncnc2cc1OCCOC(F)F
inactive: [1] 39.7% | [2] 52% | [3] 81.6% | [4] 33.8% | [5] 36.4% | [6] 48.3% | [7] 71.7% | [8] 63.5% | [9] 62.3% | [10] 38.1% | [11] 43.3% | [12] 21.5% | [13] 70% | [14] 81.2% | [18] 46.1% | [15] 50.4% | [16] 65.7% | [19] 15.3% | [17] 77.5%

CCc1c(C(=O)Nc2ccc3ccccc3c2)[nH]c(C)c1C(C)=O
inactive: [1] 107% | [2] 81.2% | [3] 95.7% | [4] 93.3% | [5] 96.7% | [6] 110% | [7] 102% | [8] 96.2% | [9] 93.8% | [10] 79.1% | [11] 93.7% | [12] 84.4% | [13] 110% | [14] 98.3% | [18] 74% | [15] 77.4% | [16] 87.2% | [17] 97.8%

O=C(Cc1c(F)cccc1Cl)Nc1ccc(S(=O)(=O)Nc2ncccn2)cc1
inactive: [1] 104% | [2] 89.7% | [3] 124% | [4] 109% | [5] 38.1% | [6] 116% | [7] 92.5% | [8] 96.5% | [9] 110% | [10] 104% | [11] 120% | [12] 110% | [13] 96% | [14] 105% | [15] 100% | [16] 107% | [19] 92.9% | [17] 122%

NC(=O)NNC(=O)c1ccccc1
inactive: [1] 115% | [2] 103% | [3] 110% | [4] 113% | [5] 113% | [6] 107% | [7] 106% | [8] 107% | [9] 107% | [10] 97.6% | [11] 113% | [12] 85.9% | [13] 111% | [14] 97.7% | [15] 104% | [16] 104% | [19] 96.5% | [17] 117%

CCN(Cc1ccc(CN(CC)C(=O)C(Cl)(Cl)Cl)cc1)C(=O)C(Cl)(Cl)Cl
inactive: [1] 97.7% | [2] 27% | [3] 68.4% | [4] 98.2% | [5] 101% | [6] 80.5% | [7] 76.4% | [8] 101% | [9] 89.9% | [10] 94.2% | [11] 77.5% | [12] 87.7% | [13] 106% | [14] 91.6% | [18] 64.9% | [15] 71.2% | [16] 82.7% | [17] 96.2%
